Data taken from ChEMBL document CHEMBL3988442, “University of Dundee, Small-Polar-MMV Screening Library” (2021).
Hit rate of the full screen: of about 53,000 compounds, about 900 (1.7%) showed an effect of 50% or more. The sample as a whole holds a higher share of strong results than the screen did.

These compounds were tested on Mycobacterium tuberculosis (assay: Cornell - Phenotypic assay to identify agents that inhibit growth of Mycobacterium tuberculosis). Conditions: 10 mM as filed; unlikely as a test dose.
Assay type: functional
Set-up: scale not given: direction of the effect not stated beside the values

SMILES	Percent Effect
CS(=O)(=O)N1CC(c2nc(N)ncc2-c2ccc(F)cc2)C1	26.29%
CN(CC(=O)NC(Cc1ccsc1)c1cccnc1)Cc1ccccn1.Cl (stereo unspecified)	-48.97%
Fc1cc(F)cc(CN2CCC(c3cc4ncccc4cn3)CC2)c1	48.17%
COCCn1ccc2c(NC(=O)C(C)C)cccc21	18.08%
CCn1ncc2c1CCCC2NCc1cccc2c1OCO2 (stereo unspecified)	-8.826%
O=C(C1CC1)N1CCC2(CC1)OCCO2	-14.17%
CN1CCN(Cc2cccnc2)C(=O)C12CCN(Cc1ccco1)CC2.O=C(O)C(F)(F)F.O=C(O)C(F)(F)F.O=C(O)C(F)(F)F	15.2%
CN(Cc1nccs1)c1nc(-c2ccccn2)nc2c1CCNCC2	28.38%
O=C(NCCc1cc(N2CCOCC2)nc(NC2CC2)n1)C1CC1	33.35%
CCOc1ccc(NC(=O)N2CCC(n3cncn3)CC2)cc1Cl	-30.56%
CCNC(=O)[C@@H]1C[C@@H](NC(=O)Cc2cc(C)no2)CN1Cc1ccsc1	-13.59%
CCCn1cc(-c2ccnc(NC3CCCc4ccccc43)n2)c(C)n1 (stereo unspecified)	106.6%
Cc1cc(-c2cnc(NCc3ccc4c(c3)OCO4)nc2C(C)C)on1	24.22%
O=C1CN([C@@H]2CC[C@@H](NS(=O)(=O)c3ccccc3)[C@H]2O)CCN1	55.41%
Cc1ccccc1C(=O)N1CC[C@H](O)[C@@H](N2CCOCC2)CC1	45.8%
c1cnc2[nH]c(C3CCCC3)c(CN3CCOCC3)c2c1	24.1%
CCCc1cc(=O)[nH]c(-n2nc(C3CC3)cc2N)n1	107.6%
O=c1n(Cc2ccc(F)cc2)nc2ncccn12	-16.62%
Cc1nc(-c2cc(C(=O)NC(C)(C(=O)O)C(C)C)co2)cs1 (stereo unspecified)	45.67%
Oc1ccc(N(CCc2ccccc2)CCn2cncn2)cc1	107%
CCC(CC)C(=O)N1CCN(Cc2nc3ccccc3c(=O)[nH]2)CC1	5.405%
Cc1nc(-c2ccnn2C)cc(C2CCCN(S(C)(=O)=O)C2)n1 (stereo unspecified)	29.58%

SMILES	Percent Effect
CC1CCC(NS(=O)(=O)CC(=O)NC(C2CC2)C2CC2)CC1 (stereo unspecified)	-19.5%
COc1ncc(-c2cc(NC3CCCC3)nc3[nH]ccc23)c(OC)n1	89.73%
Cc1ccsc1CN(Cc1ccccn1)CC(C)C	-11.16%
CCN1CCN(C(=O)c2cc(-c3ccc(C)o3)n[nH]2)[C@H]2CS(=O)(=O)C[C@H]21	-0.2092%
O=C(O)[C@H]1CN(Cc2ccccc2)C[C@@H]1C(=O)c1ccccc1	51.09%
CNc1oc(-c2ccc(OC)c(S(=O)(=O)N3CCCC3)c2)nc1C#N	17.45%
Cc1ccccc1CC1(CO)CCCN(c2ncnc3sccc23)C1 (stereo unspecified)	79.2%
CS(=O)(=O)NC[C@]12COC[C@H]1CN(C(=O)C1CC=CC1)C2	-4.911%
COc1cc(-n2cc(CCO)cn2)ccc1NC(C)=O	12.75%
Oc1ccc(Cl)cc1CNCc1cccc(C(F)(F)F)c1	70.21%
Cc1nc(Nc2nnc(C)s2)cc(C2CCCN2c2ccncc2)n1 (stereo unspecified)	-13.84%
CN(C)c1nccc(C2CN(c3ccccc3)CCO2)n1 (stereo unspecified)	59.44%
Cc1nc(-c2cccc(N3CCC(NC4CCOCC4)CC3)c2)cs1	35.61%
CCn1cc(NC(=O)CN2CCC(Oc3ccc(F)cc3)CC2)c(C)n1.Cl	59.25%
Cc1nc(N2CCOCC2)nc2c1CCN(Cc1ccsc1)CC2.O=C(O)C(F)(F)F	27.7%
Cc1cc(C)nc(N2Cc3cnn(Cc4ccc(F)cc4)c3C2)n1	1.875%
O=C1C(n2nnc(-c3cccs3)n2)CCN1CC(F)(F)F (stereo unspecified)	21.02%
O=C(NCC1CCCO1)Nc1nnc(C(F)(F)F)s1 (stereo unspecified)	1.87%
COc1ccccc1N1CCN(CC(=O)NC(C)c2ccco2)CC1 (stereo unspecified)	25.38%
COC(=O)c1ccc(N2CCC(c3ccccc3)CC2)nn1	26.44%
CCC(CO)N(Cc1cccnc1)C(=O)c1ccncc1F (stereo unspecified)	1.978%
Cc1ccc(CNCc2cccc3cn[nH]c23)c(OC2CCOC2)c1 (stereo unspecified)	31.88%

SMILES	Percent Effect
CCN(CC1CCCO1)C(=O)Nc1cccc(N2CCOCC2)c1 (stereo unspecified)	5.45%
c1cc(CNCC2CNc3ccnn3C2)cc(OC2CCCCC2)n1 (stereo unspecified)	-14.29%
COCCCNC(=O)C(C)n1nc(-c2ccco2)cc(N)c1=O (stereo unspecified)	37.24%
C[C@@H]1CN(C(=O)C2CCS(=O)(=O)CC2)CC[C@@]1(O)C1CCOCC1	26.03%
Cc1noc(C)c1CN(C)Cc1csc(-c2ccc(C(C)C)cc2)n1	63.13%
CCOCCN1CCN(CCc2nc3ccccc3c(=O)[nH]2)CC1	106.8%
Cc1nc(CCNC(=O)NCc2cccc(N(C)C)n2)cs1	-57.29%
CCNC(c1ccc(C)cc1)c1cccnc1 (stereo unspecified)	-8.954%
CN1CCN(CC(CC(=O)Nc2ccc(Cl)cc2)C(=O)O)CC1 (stereo unspecified)	46.61%
CCCN1CCN(C(=O)Nc2ccccc2Cl)[C@H]2CS(=O)(=O)C[C@H]21	2.165%
OCc1ccc(Cl)c(NCc2cccnc2)c1	-14.09%
Cc1cccc(NC(=O)[C@@H]2CCCN2Cc2ccc(C#N)cc2F)n1	12.34%
COc1cccc(CCC2CCCN(C(=O)c3ccc(OC)o3)C2)c1 (stereo unspecified)	67.76%
CC(=O)NCCNC(=O)CCn1c(C)cc2ccccc21	15.36%
CN1CCC(N(C)C(=O)c2cnc3c(cnn3C3CCCC3)c2)CC1	15.63%
COC(=O)c1ccoc1CN(C)CC(=O)NC1CC1	9.025%
CCC(C)NC(=O)CS(=O)(=O)Cc1ccccc1Cl (stereo unspecified)	2.34%
COCc1nc(C(=O)N2CCCC(n3nc(C)cc3C)C2)cs1 (stereo unspecified)	-24.43%
CN(C)CCOC1CC2(CCN(c3cnccn3)CC2)c2ccccc21.O=C(O)C(F)(F)F (stereo unspecified)	-38.38%
O=C(c1cn(-c2ccccc2C(F)(F)F)nn1)N1CCSCC1	17.85%
CC(Cn1cccn1)NCc1csc(-c2ccc3c(c2)OCO3)n1 (stereo unspecified)	59.29%
COc1ccccc1NC(=O)c1ccc(C)n1C	27.91%

SMILES	Percent Effect
COc1cc(-c2cc(NC3CCCC3)nc3[nH]ccc23)nc(N)n1	98.19%
COCc1ncn(Cc2nc(-c3ccc(OC)cc3F)oc2C)n1	-34.66%
CCN(CC)CCn1c(=O)oc2ccccc21.Cl	61.39%
Cl.Nc1cccnc1N1CCCCCC1	72.92%
Br.O=C(CN(C1=NCCCC1)c1ccccc1)c1ccccc1	-16.62%
O=C(O)C(F)(F)F.O=C([C@@H]1CCO[C@@H]2CCN(Cc3ccsc3)C[C@@H]21)N1CCCC1	13.31%
c1ccc(Cc2nc(CNC3CCOC4(CCOCC4)C3)no2)cc1 (stereo unspecified)	8.637%
Cn1ncc2c1NC(=O)CC2c1ccccc1Cl (stereo unspecified)	-9.252%
CN(C)c1cc(C2CCCN(C(=O)c3noc4c3CCCC4)C2)ccn1 (stereo unspecified)	38.49%
Cc1nn(CC(C)C)c(N(C)C)c1CNCc1ccnn1C	-14.58%
Cc1nc(CN2C(=O)CC[C@@H]3[C@H]2CCN3C2CCOC2)cs1.O=C(O)C(F)(F)F (stereo partly specified)	9.813%
Cc1ccc(N(C)C2CCCN(C(=O)Nc3ccc(F)cc3F)C2)cc1 (stereo unspecified)	17.1%
O=c1c(S(=O)(=O)N2CCCCC2)cccn1Cc1ccccc1Cl	9.959%
O=C(Nc1ccccn1)c1csc(NC2CCCC2)n1	105.8%
O=C(NCC1CCOC1)c1csc(-c2ccc(F)cc2)n1 (stereo unspecified)	-10.74%
Cc1nnc(C(C)N2CCCN(Cc3ccc(F)cc3)CC2)o1 (stereo unspecified)	8.155%
O=C(NCCNc1cc(-n2cccc2)ncn1)c1cccs1	57.48%
COc1cc(C2C3=C(COC3=O)Nc3[nH]nc(C)c32)cc(Br)c1O (stereo unspecified)	101.5%
Cc1noc(NC(=O)CCNC(=O)c2ccc(Br)cc2)n1	-19.08%
Cc1c(Br)cccc1C(=O)Nc1cc(C(N)=O)n(C)c1	2.948%
Cc1cc(O)cc(=O)n1CCCC(=O)Nc1n[nH]c2cc(Br)ccc12	104.6%
CCOc1cccc(COC(=O)c2ccc(Cl)cn2)n1	25.49%

SMILES	Percent Effect
COC(=O)c1sccc1S(=O)(=O)NCCc1ccoc1	39.87%
CC(C)NC(=O)[C@H]1CN(Cc2ccccc2)C[C@@H]1C(=O)c1ccccc1	38.41%
Cc1nnc(NC(=O)c2cc(S(=O)(=O)N3CCSCC3)c[nH]2)s1	-1.205%
Cc1ccc(-c2nc(CN3C[C@@H](C)NC[C@@H]3C)c(C)o2)s1	12.13%
CNc1cncc(C2CCCN2C(=O)CCn2ccnc2)n1 (stereo unspecified)	-11.08%
Cc1nn(C)c(Oc2ccccc2)c1CNC1CCCCNC1=O (stereo unspecified)	-7.334%
c1ccc2ncc(CC3CCNC3)cc2c1 (stereo unspecified)	-46.09%
Cc1cccc(CNC(Cc2ccsc2)c2nc(C)c(C)s2)n1.Cl (stereo unspecified)	47.96%
CCn1c(C2CCN(C(=O)c3cc(C4CC4)on3)CC2)nn(C)c1=O	4.422%
CCOc1ccc(NC(C)=O)cc1S(=O)(=O)Nc1nccs1	7.151%
CC(C)(C)OC(=O)N1CCCc2ccc(NCc3ncc[nH]3)cc21	-12.48%
Cn1cc(CN2CCc3nc4ccccc4c(=O)n3CC2)cn1	52.34%
CCC(CN1CCCC1)NC(=O)C1(c2ccc(F)cc2)CC1 (stereo unspecified)	38.36%
Cn1nccc1NC(=O)CN1CCc2sccc2C1	-1.554%
COc1ccccc1CN(Cc1cccs1)S(=O)(=O)N(C)C(C)C	41.56%
Cc1csc(C(C)(C)NCCOc2ccc(CC#N)cc2)n1	-14.48%
Cc1noc(C)c1-c1cc(CCC2CN(C(=O)C(C)C)CCO2)ncn1 (stereo unspecified)	37.61%
CCN1CCN(c2ccc(NC(=O)CC(C)C)c(C)c2)CC1	-22.64%
